# Over roughly 33,000 sequences, “E-score (-0.5 to 0.5)” has its median near -0.012; the highest 2% begin near 0.29. What follows is part of a selection rich in the highest values, with near analogues and random picks from the rest.
# Molecular target: T1, Ybr033w (UniProt P38073)
# T1 sequence: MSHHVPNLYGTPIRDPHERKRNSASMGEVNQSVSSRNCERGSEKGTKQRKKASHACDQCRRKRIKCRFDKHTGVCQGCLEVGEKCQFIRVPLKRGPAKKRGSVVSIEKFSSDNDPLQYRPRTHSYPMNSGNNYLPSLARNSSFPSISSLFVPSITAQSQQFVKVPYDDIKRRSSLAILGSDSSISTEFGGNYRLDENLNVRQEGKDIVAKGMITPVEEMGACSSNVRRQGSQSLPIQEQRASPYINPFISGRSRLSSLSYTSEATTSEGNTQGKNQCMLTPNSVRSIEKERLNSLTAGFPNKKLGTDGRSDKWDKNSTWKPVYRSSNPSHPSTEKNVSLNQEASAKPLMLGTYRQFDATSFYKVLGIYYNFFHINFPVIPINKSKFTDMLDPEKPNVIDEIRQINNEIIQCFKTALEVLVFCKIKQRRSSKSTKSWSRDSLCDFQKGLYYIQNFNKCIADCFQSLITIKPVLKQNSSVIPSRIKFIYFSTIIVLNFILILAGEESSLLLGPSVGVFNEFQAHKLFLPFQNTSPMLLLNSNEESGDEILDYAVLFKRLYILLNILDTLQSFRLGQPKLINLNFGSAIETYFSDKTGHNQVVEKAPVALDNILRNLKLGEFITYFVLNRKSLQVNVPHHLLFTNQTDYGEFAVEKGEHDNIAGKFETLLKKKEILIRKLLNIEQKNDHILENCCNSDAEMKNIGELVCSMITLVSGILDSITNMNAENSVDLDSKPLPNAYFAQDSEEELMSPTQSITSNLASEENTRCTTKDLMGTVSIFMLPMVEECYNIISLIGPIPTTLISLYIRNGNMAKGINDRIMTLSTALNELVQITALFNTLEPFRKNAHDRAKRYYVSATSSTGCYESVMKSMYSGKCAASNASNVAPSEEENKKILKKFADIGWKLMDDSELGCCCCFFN
# Test: PBM E-score (8-mer binding enrichment) (E-score (-0.5 to 0.5)); higher = stronger / more preferred TF binding
# Conditions: protein concentration: 200 nM; construct: GST-full length
# Procedure: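 Universal 'all 10-mer' protein binding microarrays (Agilent AMADID 015681) probed with GST-tagged S. cerevisiae TFs (full-length or DBD) made by in vitro transcription/translation (PURExpress), about 100-200 nM. Bound TF was detected with fluorescent anti-GST. Each ungapped 8-mer (which stands for itself and its reverse complement) is scored by the PBM enrichment score (E-score), a modified Wilcoxon-Mann-Whitney statistic from -0.5 to +0.5, computed with the Universal PBM Analysis Suite. Scale: above 0.35 generally sequence-specific binding.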
row,Sequence,PBM E-score
1,CCAAGCGA,-0.0712
2,CTGCAAAA,0.022
3,AAATATGT,0.252
4,GAAAACCC,-0.0428
5,ATGGTCAA,0.198
6,AGATACAA,0.292
7,AGAACATA,0.192
8,ATCGACAC,-0.0724
9,CGATTATC,0.07
10,GATTAAGA,0.213
11,GCTGCTCA,-0.11
12,CGCAGGGA,-0.202
13,AGGAAGAC,-0.214
14,AGCAAAAC,0.0585
15,CATTTAAA,0.21
16,AGCTGCCA,-0.135
17,GGCTGAGA,-0.171
18,TGTAATAA,0.297
19,CTATATTA,0.284
20,GTTCGGAA,0.316
21,GTTCATTA,0.221
22,AACGACTC,-0.219
23,ACTAAATC,0.278
24,CAGACTTA,-0.189
25,ATGTATTA,0.293

row,Sequence,PBM E-score
1,CTGTTGCC,-0.136
2,TACAGATA,0.291
3,AGATTAAC,0.199
4,CCTAACGA,-0.0133
5,TCACCTAA,0.0978
6,CGATATTA,0.336
7,ATAACTGC,0.193
8,ATCAATAG,0.178
9,TCAATTAA,0.252
10,CTATTTGA,0.227
11,ATAAATAT,0.396
12,CGGAAGAA,0.462
13,AAATAATG,0.227
14,ATGACTGG,-0.17
15,AAATATAC,0.312
16,CACAATTC,0.16
17,TAAACTCA,0.147
18,AAGGGGCT,-0.163
19,AATGATAG,0.215
20,ATTAACAA,0.382
21,GGAAAACC,-0.11
22,AACGGCTC,-0.0166
23,AATATCGA,0.164
24,AAAATACG,0.171
25,CGTATAAA,0.291

row,Sequence,PBM E-score
1,ATTGAATC,0.0535
2,AAAGATAC,0.12
3,AGTGGCTG,-0.145
4,CACTGTTC,-0.00287
5,GGGAAAAA,0.453
6,ATTGATCC,0.466
7,GGAACGAA,0.104
8,GTGCGGTA,-0.0389
9,ATAAATTA,0.375
10,CTTTAGGC,-0.0153
11,GAAGATAA,0.319
12,TAATAATA,0.33
13,CAGGAACC,-0.122
14,AGCCACGA,-0.228
15,AATTATTA,0.359
16,ATTCGAAA,0.12
17,ATCTACTC,0.127
18,CTCAAAAC,0.217
19,GAGGCCTC,-0.37
20,AAGCAAAA,0.13
21,CAATACTC,0.193
22,GGAACATA,0.313
23,AATAATTC,0.386
24,ATCCGGAG,0.143
25,ATTAAGCA,-0.0125

row,Sequence,PBM E-score
1,CTTTCTCC,-0.103
2,AGATTCTA,0.106
3,ATCTTCAG,0.185
4,AAATTATA,0.215
5,ATGGGAAA,0.0136
6,AAAATAGA,0.332
7,AGAATAAG,0.14
8,GGTGGTAC,-0.231
9,TCATCGGA,0.109
10,ATGATAAA,0.238
11,AGTATATG,0.0561
12,CAACGATA,0.187
13,ATGGGGTG,-0.195
14,GACTTATC,-0.152
15,AGCCTCCC,-0.254
16,AATATGAG,0.245
17,GAAGAACC,0.248
18,TTCAAGAA,0.296
19,AATTGTCC,0.163
20,AATCCAAG,0.228
21,AATCTTTC,0.00719
22,CATAATCC,0.0679
23,GGCCTACC,-0.113
24,AAACTCAT,0.274
25,CATACTGA,0.212

row,Sequence,PBM E-score
1,ACGGAATA,0.351
2,ACCAGGTA,-0.225
3,ATCCGGAC,-0.0654
4,AGATACAG,0.22
5,CAGTCACG,-0.248
6,ATTCTCCA,0.175
7,AATAGTGT,0.289
8,AACTACTA,0.298
9,TCGATAAA,0.167
10,ATCTACTG,0.143
11,ATTTCCGG,0.298
12,CTGTTGTC,-0.0159
13,AATTAACT,0.219
14,ATTAAAAG,0.223
15,CGTTCTGC,0.0161
16,TCCCTAAA,0.0945
17,ATTTAATG,0.244
18,CACCGCTA,-0.0953
19,ACCAGAGA,0.0781
20,GACAGCAC,-0.00022
21,AAATTTAA,0.29
22,ACGCCCCT,-0.389
23,GACGTCAA,-0.013
24,ATGGTCTC,-0.0831
25,CATTTTAC,0.298

row,Sequence,PBM E-score
1,AACTAATG,0.29
2,GAATAGTA,0.183
3,CATATTAA,0.347
4,AATAGTAG,0.201
5,AGTAATAG,0.218
6,ATAATAAG,0.18
7,AATTCTGC,0.0888
8,AAATTCAA,0.288
9,AAAGATAA,0.299
10,ATTGAAAT,0.296
11,TAGTTAAA,0.296
12,CAAATCCA,0.0838
13,AGAACCGC,0.096
14,AAAGTCTA,-0.00319
15,AACGGTGT,-0.113
16,AGCGCATC,0.0587
17,ATTTTGTG,0.291
18,GAGCCCAC,-0.27
19,GAATAAAC,0.142
20,AATGTAAG,0.288
21,GACGAGTA,0.0188
22,CAAGTTAA,0.068
23,GAATATAA,0.131
24,CTCCAGAA,-0.0883
25,AATTATCA,0.324

row,Sequence,PBM E-score
1,CCACGAGG,-0.0481
2,AACAATTA,0.366
3,AGAATATA,0.134
4,AATTACGA,0.277
5,ATTATTAA,0.316
6,CCCAAAAA,-0.19
7,CACTTGCA,-0.0412
8,GAAGACTC,-0.0221
9,CACTTATA,0.176
10,GATACTGA,0.0886
11,TCAAAACA,0.298
12,CCCACAAA,0.0286
13,TCACGCCA,-0.081
14,CCGATTAG,-0.131
15,AATTTAAC,0.245
16,AAAATAAG,0.207
17,GGTGGCCA,-0.292
18,ACAATTAC,0.202
19,AATACTTC,0.21
20,AACCATTC,0.166
21,AAGTTTAC,0.154
22,CAAAAGTA,0.16
23,GAAACTTC,0.112
24,AACTTGGT,0.168
25,AATTTTCT,0.145

row,Sequence,PBM E-score
1,AAAGTTAG,0.297
2,ATAATCAA,0.229
3,AAATTAAA,0.339
4,TAATGGAA,0.184
5,ATTAATAA,0.302
6,CGAATCGC,-0.0798
7,TTATTAAA,0.283
8,GTTATTTA,0.258
9,CGCACTAA,0.0977
10,GGTGAGAC,0.0001
11,AGGTGAGC,-0.172
12,GATTATAA,0.172
13,ACTAGATC,-0.0476
14,AAACGATA,0.213
15,CACAAATG,0.0361
16,GGTTAAGA,0.0725
17,ATTTCCCC,-0.0347
18,TCACTGGA,0.00252
19,ATTCCCCA,-0.0626
20,ACGTATAC,0.181
21,AATCGAAG,0.108
22,CGAGGGAA,-0.0841
23,CCTCCTAC,-0.107
24,GGCTGTCA,-0.0424
25,TAATATAA,0.379

row,Sequence,PBM E-score
1,AAAGGAAT,0.0153
2,CGGAATAG,0.126
3,GAACTTCA,0.0447
4,CGGACAAA,0.297
5,CTTCGTAC,-0.103
6,CCGGAAAG,-0.0245
7,TAATATGA,0.284
8,AACTTGAA,0.251
9,CATAACTC,0.0871
10,TATCACCA,0.0892
11,ACATTATC,0.219
12,GACACATC,-0.11
13,CCTGCCAG,-0.2
14,AAATTGTC,0.192
15,CCAAAGAG,-0.0366
16,AAGAAGAT,0.205
17,TAAATTAA,0.283
18,ATGATTAA,0.231
19,AGCCCACG,-0.202
20,TAGAAGAA,0.0772
21,ATCTATCA,0.302
22,ACCTACTC,-0.0816
23,CATTAATC,0.252
24,ATATTTCG,0.269
25,TTGAAAAA,0.237
